PubChem BioAssay (Tox21)
Results filed as inconclusive are left out. Unmarked numbers belong to inactive results. The call rests on the fitted dose curve.

target: Retinoic acid receptor RXR-alpha (Homo sapiens) (UniProt P19793); test: qHTS assay to identify small molecule agonists of the RXR signaling pathway (AID 1159527); settings: HEK293T RXRa-UAS-bla, beta-lactamase ratio, 16 h; series mostly up to 76.8 µM; activation: at the top concentration; further: nearly all actives have a fitted effect of over 35% in size
Sequence (P19793 whole entry, looked up): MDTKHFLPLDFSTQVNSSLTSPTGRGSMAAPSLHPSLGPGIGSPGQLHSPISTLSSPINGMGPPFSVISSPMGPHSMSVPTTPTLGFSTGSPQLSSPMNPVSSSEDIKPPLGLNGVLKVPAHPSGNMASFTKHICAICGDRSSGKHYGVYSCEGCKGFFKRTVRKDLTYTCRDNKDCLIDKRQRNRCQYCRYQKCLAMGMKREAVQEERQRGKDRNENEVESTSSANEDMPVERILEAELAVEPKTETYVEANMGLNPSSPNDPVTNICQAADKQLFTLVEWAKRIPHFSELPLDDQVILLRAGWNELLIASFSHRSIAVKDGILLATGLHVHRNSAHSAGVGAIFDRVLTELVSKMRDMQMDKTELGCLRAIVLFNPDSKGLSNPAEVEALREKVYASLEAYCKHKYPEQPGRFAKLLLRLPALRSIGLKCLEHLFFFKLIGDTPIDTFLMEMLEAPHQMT
Text: U.S. Tox21 Program National Center for Advancing Translational Sciences [NCATS] NIH Chemical Genomics Center [NCGC] U.S. Environmental Protection Agency [EPA] National Institutes of Environmental Health Sciences [NIEHS] National Toxicology Program [NTP] U.S. Food and Drug Administration [FDA] Tox21 Assay Overview: The Retinoid X receptor (RXR), a nuclear hormone receptor expressed in liver, spleen, placenta, epidermis, central nervous system. These receptors are able to form homo and heterodimers with other nuclear receptors and due to this heterodimerizing ability, RXR functions as master regulators producing diverse physiological effects. Three subtypes of RXR exist; alpha, beta and gamma. Retinoid X receptor alpha (RXR-alpha) has potential roles in metabolic signaling pathways, skin alopecia, dermal cysts, cardiac development, insulin sensitization etc. Therefore screening environmental chemicals on RXR-alpha signaling can be used for the studies focused on such therapeutic applications. For quantification of RXR-alpha ligands signaling, GeneBLAzer RXR alpha-UAS-bla HEK 293T (Life Technologies, Carlsbad, CA) cells containing a beta-lactamase reporter-gene under control of Retinoid X receptor-alpha response element were used to screen Tox21 10K library.
Tox21 Assay Protocol Summary: RXR-alpha HEK 293T cells were dispensed at 2,000 cells/6 uL of assay medium containing 2% charcoal-stripped FBS using a Multidrop Combi (ThermoFisher Scientific, Waltham, MA) dispenser. The assay was performed in black wall/clear-bottom 1536-well plates (Greiner Bio-One North America Inc. Monroe, NC). 9-cis retinoic acid was used as a positive control in the agonist mode screen. After the assay plates were incubated at 37 C and 5% CO2 for 5 hr, 23 nL of compounds dissolved in DMSO, positive controls or DMSO only were transferred to the assay plate by a Pintool station (Kalypsys, San Diego, CA). The assay plates were incubated at 37 C and 5% CO2 for 16 hr. One uL of LiveBLAzer B/G FRET substrate (Life Technologies) was added using a Flying Reagent Dispenser (Aurora Discovery, San Diego, CA) and the plates were incubated at room temperature for 2 hr. Fluorescence intensity (405 nm excitation, 460/530 nm emission) was measured using an Envision plate reader (PerkinElmer, Shelton, CT).
On the % scale 0 is the no-effect control and ±100 the full control effect.

Q: For `COc1cc2c(cc1OC)-c1cc3ccc(OC)c(OC)c3c[n+]1CC2`, which “activation” value is on record?
A: -19.1%

Q: For `CO[C@@]1(NC(=O)C(C(=O)O)c2ccc(O)cc2)C(=O)N2C(C(=O)O)=C(CSc3nnnn3C)CO[C@@H]21` (stereo not given in full), which “activation” value is on record?
A: -5.03% [at 35.3 µM]

Q: `CC(=O)NC(=O)c1ccccc1O` was tested. Which “activation” value did it give?
A: 5.05% [at 35.3 µM]

Q: How did the “activation” value turn out when `CCO[Si](OCC)(OCC)c1ccccc1` was run?
A: 6.55%

Q: `C=CCCCCCCCCC(=O)OCC` was tested. Which “activation” value did it give?
A: -9.11%

Q: Which “activation” value does the source give for `CNC(=O)Nc1ccc(Cl)c(Cl)c1` here?
A: 7.18%

Q: For `CC(C)(C)c1ccc(-c2ccc(C(C)(C)C)cc2)cc1`, which “activation” value is on record?
A: 10.8%

Q: `CC(C)(C)C(=O)Oc1ccc(S(=O)(=O)Nc2ccccc2C(=O)NCC(=O)O)cc1` was tested. Which “activation” value did it give?
A: 3.97% [at 35.3 µM]

Q: Which “activation” value does the source give for `NCCCC(N)(C(=O)O)C(F)F` (stereo not given) here?
A: 0.146% [at 35.3 µM]

Q: With `COc1cc(C)nc(-n2nc(C)cc2OC)n1` as the molecule, how does the “activation” value read?
A: -11% [at 35.3 µM]

Q: For `COc1c(N2CCNC(C)C2)c(F)cc2c(=O)c(C(=O)O)cn(C3CC3)c12` (stereo not given), which “activation” value is on record?
A: 10% [at 35.3 µM]

Q: With `CCN(C=O)CC` as the molecule, how does the “activation” value read?
A: -18.2%

Q: How did the “activation” value turn out when `CC(=O)c1ccc2ccccc2c1` was run?
A: 1.73%

Q: How did the “activation” value turn out when `OCCc1ccccn1` was run?
A: -3.76%

Q: Which “activation” value does the source give for `O=Cc1cccc(Br)c1` here?
A: 3.43%

Q: With `NS(=O)(=O)Cc1noc2ccccc12` as the molecule, how does the “activation” value read?
A: 10.8% [at 35.3 µM]

Q: `Cc1ccc(C(=O)Nc2ccc(S(=O)(=O)O)c3cc(S(=O)(=O)O)cc(S(=O)(=O)O)c23)cc1NC(=O)c1cccc(NC(=O)Nc2cccc(C(=O)Nc3cc(C(=O)Nc4ccc(S(=O)(=O)O)c5cc(S(=O)(=O)O)cc(S(=O)(=O)O)c45)ccc3C)c2)c1` was tested. Which “activation” value did it give?
A: -0.0733% [at 35.3 µM]

Q: With `C=C(C)C(=O)OCC1CCCO1` (stereo not given) as the molecule, how does the “activation” value read?
A: 14.4%

Q: With `NC(=O)N[C@@H](CCC(=O)O)C(=O)O` as the molecule, how does the “activation” value read?
A: 8.47% [at 35.3 µM]

Q: With `Cc1ncc([C@@H](CCCCCCc2ccc3c(n2)NCCC3)CC(=O)O)cn1` as the molecule, how does the “activation” value read?
A: 12.4%

Q: `CC[N+](C)(CC)CCOC(=O)C1c2ccccc2Oc2ccccc21` was tested. Which “activation” value did it give?
A: 12.6% [at 35.3 µM]

Q: With `CCOC(=O)C(=O)CCCCCCl` as the molecule, how does the “activation” value read?
A: 3.14% [at 35.3 µM]

Q: How did the “activation” value turn out when `CCCCOCCOC(=O)CCCCCCCCC(=O)OCCOCCCC` was run?
A: -14.9%

Q: For `NC(CCC(=O)O)C(=O)O` (stereo not given), which “activation” value is on record?
A: 2.97%

Q: With `CC(C)(C)OC(=O)c1cccc(N)c1` as the molecule, how does the “activation” value read?
A: -0.613%

Q: For `O=C(O)CCSCCC(=O)O`, which “activation” value is on record?
A: 2.16%

Q: For `O=C(O)c1cc(C(=O)O)cc(C(=O)O)c1`, which “activation” value is on record?
A: 16.9%

Q: Which “activation” value does the source give for `CN(C)CCCN(C)CCCN(C)C` here?
A: 12.8%

Q: How did the “activation” value turn out when `CCCCOCCOC(=O)COc1cc(Cl)c(Cl)cc1Cl` was run?
A: -6.55%

Q: How did the “activation” value turn out when `CCN1CCOCC1` was run?
A: 3.12%

Q: For `O=C1c2ccccc2C(=O)c2cc(O)ccc21`, which “activation” value is on record?
A: -8.24%

Q: How did the “activation” value turn out when `O=S(=O)(O)c1cccc2c(S(=O)(=O)O)cccc12` was run?
A: -0.251%

Q: Which “activation” value does the source give for `O=C(O)Cc1csc(-c2ccc(Cl)cc2)n1` here?
A: -0.5% [at 35.3 µM]

Q: With `CC(C)NNC(=O)c1ccncc1` as the molecule, how does the “activation” value read?
A: 5.23% [at 35.3 µM]

Q: Which activation does the source give for `Cc1cc(C)c(N=Nc2c(O)c(S(=O)(=O)O)cc3cc(S(=O)(=O)O)ccc23)cc1C` here?
A: 2.6% [at 6.98 µM]

Q: Which “activation” value does the source give for `O=S(=O)(O)c1cccc2ccccc12` here?
A: 10.3%

Q: With `NCCCC[C@H](N[C@@H](CCc1ccccc1)C(=O)O)C(=O)N1CCC[C@H]1C(=O)O` as the molecule, how does the “activation” value read?
A: -0.416% [at 35.3 µM]

Q: For `Nc1ccncc1N`, which “activation” value is on record?
A: 7.5% [at 35.3 µM]

Q: With `NC(=O)NC1N=C([O][Al])NC1=O` (stereo not given) as the molecule, how does the “activation” value read?
A: 0.0909% [at 35.3 µM]

Q: `CCOC(=O)c1ccccc1` was tested. Which “activation” value did it give?
A: 6.83%
